# Experimental data published in PubChem BioAssay (Tox21).
# Results filed as inconclusive are left out. Values without a mark were called inactive. Activity calls are given as the source filed them. The call rests on the fitted dose curve; in most records, active means well fitted cell-killing curve with a large enough effect in the repeat runs; inconclusive means weak or mixed curves, or effect the other way; inactive means flat fitted curve, though single readings scatter.
# Assay: qHTS assay to identify small molecule antagonists of the estrogen receptor alpha (ER-alpha) signaling pathway using the BG1 cell line in the presence of 0.1 nM 17-beta-estradiol - cell viability counter screen (AID 1259241); further: nearly all actives have a fitted effect of over 40% in size
# Conditions: VM7Luc4E2 (BG1) viability, CellTiter-Fluor protease, 22 h, 0.1 nM estradiol agonist added; series mostly up to 92.4 µM; activity change, negative = cytotoxicity: at the top concentration
# Method in brief: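 VM7Luc4E2 cells (endogenous full-length ER-alpha, 4xERE-luciferase), cultured 5 days in charcoal-stripped serum, exposed to compounds with 0.1 nM 17beta-estradiol (final) for 22 hr at 37C. Viability read in same wells as live-cell protease fluorescence after 30 min.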
# On the % scale 0 is the no-effect control and ±100 the full control effect; potency means the concentration at half of the fitted maximal effect.
SMILES,"activity change, negative = cytotoxicity",Potency
CCCCCCCCCCCCCCn1cc[n+](C)c1,-21.6%,–
O=c1c2ccccc2c(=O)c2c1cc(Cl)c1[nH]c3c([nH]c12)c(Cl)cc1c(=O)c2ccccc2c(=O)c13,5.04%,–
CC(Cc1ccc(OCC(=O)O)cc1)NCC(O)c1csc(C(F)(F)F)n1 (centres undefined),-15.2%,–
CCC(C)Br (centres undefined),0%,–
O=[N+]([O-])c1ccccc1-c1ccccc1,13.7%,–
CCN(CC)C(=S)S,–,15.3 µM (active)
Cc1c([N+](=O)[O-])c(C)c([N+](=O)[O-])c(C(C)(C)C)c1[N+](=O)[O-],-14%,–
CC(=O)[O-].CC(=O)[O-].CC(=O)[O-].[Cr+3],-1%,–
CCCCON=O,-3.31%,–
C[C@@H]1CC2=CC(=O)CC[C@@H]2[C@H]2CC[C@@]3(C)[C@@H](CC[C@]3(C)O)[C@@H]21,-15.5% [at 42.5 µM],–
CCNS(=O)(=O)C(F)(F)C(F)(F)C(F)(F)C(F)(F)C(F)(F)C(F)(F)C(F)(F)C(F)(F)F,-3.04%,–
OCC(Br)CBr (centres undefined),6.62%,–
[O]=[Cr][O][Cr]=[O],10.8%,–
CC(=O)[O-].CC(=O)[O-].O.O.[Zn+2],-0.141%,–
CC1=C2C[C@H]3[C@@H](CC=C4C[C@@H](O)CC[C@@]43C)[C@@H]2CC[C@]12O[C@@H]1C[C@H](C)CN[C@H]1[C@H]2C,-4.9% [at 42.5 µM],–
Oc1cc(Cl)c(Cl)c(Cl)c1Cl,-3.21%,–
CCCCC(CC)COC(=O)c1ccccc1C(=O)OCC(CC)CCCC (centres undefined),-0.147%,–
CN1C(=O)[C@@H](NC(=O)c2cc3ccccc3[nH]2)N=C(c2ccccc2)c2ccccc21,-5.04% [at 42.5 µM],–
[Cl-].[Cl-].[Cl-].[Yb+3],-0.572%,–
